Assay results from PubChem BioAssay AID1159580 (chemical genetic matrix, 2015).
The campaign covered roughly 5,500 compounds. About 2,000 (36%) were called active. Inconclusive results (about 18%) are left out. Rule as the data show it: active = normalized growth mostly below about 0.91 (no sharp cut-off); inconclusive = no clear call, values can overlap the other calls; inactive = mostly above about 0.92. The list shows a part of the results.

Experiment: chemical genetic growth profiling, strain panel (AID 1159580);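 also: tested at 20 µM; growth read once vehicle control cultures reached saturation at 30 °C; 1 = growth at the plate median or of vehicle wells; lower values mean less growth of the strain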
Conditions: growth OD

Measured: normalized growth

CCOc1cccc(C(=O)c2ccc(O)c(O)c2O)c1
inactive: S. cerevisiae deletion strains, locus YKL009W, strain mrt4, active compounds read low 0.914 | S. cerevisiae deletion strains, locus YKL068W, active compounds read low 0.972 | S. cerevisiae deletion strains, locus YKL085W, strain MDH1 (second series), active compounds read low 0.955 | S. cerevisiae deletion strains, locus YKL085W, strain MDH1, active compounds read low 0.955 | S. cerevisiae deletion strains, locus YKL160W, strain elf1, active compounds read low 0.93 | S. cerevisiae deletion strains, locus YKR026C, strain gcn3, active compounds read low 0.956 | S. cerevisiae deletion strains, locus YKR091W, strain srl3, active compounds read low 0.966 | S. cerevisiae deletion strains, locus YLL001W, strain dnm1, active compounds read low 0.945 | S. cerevisiae deletion strains, locus YLL026W, active compounds read low 0.936 | S. cerevisiae deletion strains, locus YLL041C, strain sdh2, active compounds read low 0.939 | S. cerevisiae deletion strains, locus YLR102C, strain apc9, active compounds read low 0.996 | S. cerevisiae deletion strains, locus YLR113W, strain HOG1, active compounds read low 1.05 | S. cerevisiae deletion strains, locus YLR370C, strain arc18, active compounds read low 0.939 | S. cerevisiae deletion strains, locus YLR384C, strain iki3, active compounds read low 0.938 | S. cerevisiae deletion strains, locus YML032C, strain rad52, active compounds read low 0.942 | S. cerevisiae deletion strains, locus YML124C, strain tub3, active compounds read low 0.948 | S. cerevisiae deletion strains, locus YMR078C, strain ctf18, active compounds read low 0.966 | S. cerevisiae deletion strains, locus YMR125W, strain sto1, active compounds read low 0.976 | S. cerevisiae deletion strains, locus YMR129W, active compounds read low 0.95 | S. cerevisiae deletion strains, locus YMR307W, strain GAS1, active compounds read low 0.698 | S. cerevisiae deletion strains, locus YNL183C, strain NPR1, active compounds read low 0.98 | S. cerevisiae deletion strains, locus YNL248C, strain rpa49, active compounds read low 0.95 | S. cerevisiae deletion strains, locus YNL250W, strain rad50, active compounds read low 0.937 | S. cerevisiae deletion strains, locus YNL298W, strain CLA4, active compounds read low 0.931 | S. cerevisiae deletion strains, locus YNL307C, strain MCK1, active compounds read low 0.907 | S. cerevisiae deletion strains, locus YNL322C, strain KRE1 (second series), active compounds read low 0.965 | S. cerevisiae deletion strains, locus YNR049C, strain mso1, active compounds read low 0.961 | S. cerevisiae deletion strains, locus YOL012C, strain htz1 0.288 | S. cerevisiae deletion strains, locus YOR080W, strain dia2, active compounds read low 0.961 | S. cerevisiae deletion strains, locus YOR083W, strain WHI5, active compounds read low 0.894 | S. cerevisiae deletion strains, locus YOR136W, strain idh2, active compounds read low 0.93 | S. cerevisiae deletion strains, locus YOR231W, strain MKK1, active compounds read low 1 | S. cerevisiae deletion strains, locus YOR316C, strain cot1, active compounds read low 0.962 | S. cerevisiae deletion strains, locus YPL078C, strain atp4, active compounds read low 0.931 | S. cerevisiae deletion strains, locus YPL240C, strain hsp82, active compounds read low 0.954 | S. cerevisiae deletion strains, locus YPL256C, strain CLN2, active compounds read low 1.07 | S. cerevisiae deletion strains, locus YPR119W, strain clb2, active compounds read low 0.982 | S. cerevisiae deletion strains, locus YPR141C, strain kar3, active compounds read low 0.963 | S. cerevisiae deletion strains, locus YPR163C, strain tif3, active compounds read low 0.936
active: S. cerevisiae deletion strains, locus YKR001C, strain vps1, active compounds read low 0.811 | S. cerevisiae deletion strains, locus YLR027C, strain aat2, active compounds read low 0.905 | S. cerevisiae deletion strains, locus YLR039C, strain RIC1, active compounds read low 0.521 | S. cerevisiae deletion strains, locus YLR058C, strain SHM2, active compounds read low 0.524 | S. cerevisiae deletion strains, locus YLR221C, strain rsa3, active compounds read low 0.87 | S. cerevisiae deletion strains, locus YLR258W, strain gsy2, active compounds read low 0.899 | S. cerevisiae deletion strains, locus YLR262C, strain YPT6 (second series), active compounds read low 0.627 | S. cerevisiae deletion strains, locus YLR268W, strain sec22, active compounds read low 0.72 | S. cerevisiae deletion strains, locus YLR320W, strain mms22, active compounds read low 0.806 | S. cerevisiae deletion strains, locus YLR330W, strain CHS5, active compounds read low 0.804 | S. cerevisiae deletion strains, locus YLR342W, strain FKS1 (second series), active compounds read low 0.633 | S. cerevisiae deletion strains, locus YLR342W, strain FKS1, active compounds read low 0.903 | S. cerevisiae deletion strains, locus YLR357W, strain rsc2, active compounds read low 0.706 | S. cerevisiae deletion strains, locus YLR371W, strain rom2, active compounds read low 0.737 | S. cerevisiae deletion strains, locus YLR418C, strain cdc73, active compounds read low 0.563 | S. cerevisiae deletion strains, locus YML016C, strain PPZ1, active compounds read low 0.71 | S. cerevisiae deletion strains, locus YML120C, strain ndi1, active compounds read low 0.765 | S. cerevisiae deletion strains, locus YMR058W, strain fet3, active compounds read low 0.283 | S. cerevisiae deletion strains, locus YMR205C, strain PFK2, active compounds read low 0.74 | S. cerevisiae deletion strains, locus YMR223W, strain ubp8, active compounds read low 0.844 | S. cerevisiae deletion strains, locus YMR231W, strain pep5, active compounds read low 0.826 | S. cerevisiae deletion strains, locus YMR263W, strain SAP30, active compounds read low 0.854 | S. cerevisiae deletion strains, locus YNL067W, strain RPL9B, active compounds read low 0.841 | S. cerevisiae deletion strains, locus YNL071W, strain lat1, active compounds read low 0.889 | S. cerevisiae deletion strains, locus YNL153C, strain GIM3, active compounds read low 0.747 | S. cerevisiae deletion strains, locus YNL209W, strain ssb2, active compounds read low 0.752 | S. cerevisiae deletion strains, locus YNL233W, strain BNI4, active compounds read low 0.781 | S. cerevisiae deletion strains, locus YNL271C, strain bni1, active compounds read low 0.886 | S. cerevisiae deletion strains, locus YNR052C, strain pop2, active compounds read low 0.739 | S. cerevisiae deletion strains, locus YOL006C, strain TOP1, active compounds read low 0.398 | S. cerevisiae deletion strains, locus YOL147C, strain pex11, active compounds read low 0.823 | S. cerevisiae deletion strains, locus YOR001W, strain rrp6, active compounds read low 0.87 | S. cerevisiae deletion strains, locus YOR061W, strain CKA2, active compounds read low 0.788 | S. cerevisiae deletion strains, locus YOR069W, strain VPS5, active compounds read low 0.808 | S. cerevisiae deletion strains, locus YOR070C, strain gyp1, active compounds read low 0.925 | S. cerevisiae deletion strains, locus YOR106W, strain vam3, active compounds read low 0.639 | S. cerevisiae deletion strains, locus YOR144C, strain elg1, active compounds read low 0.816 | S. cerevisiae deletion strains, locus YOR184W, strain ser1, active compounds read low 0.812 | S. cerevisiae deletion strains, locus YOR265W, strain rbl2, active compounds read low 0.923 | S. cerevisiae deletion strains, locus YOR270C, strain vph1, active compounds read low 0.637 | S. cerevisiae deletion strains, locus YOR290C, strain snf2, active compounds read low 0.64 | S. cerevisiae deletion strains, locus YPL051W, strain arl3, active compounds read low 0.767 | S. cerevisiae deletion strains, locus YPL106C, strain sse1, active compounds read low 0.823 | S. cerevisiae deletion strains, locus YPL241C, strain CIN2, active compounds read low 0.926 | S. cerevisiae deletion strains, locus YPR167C, strain met16, active compounds read low 0.84 | S. cerevisiae deletion strains, strain wtn01, active compounds read low 0.799 | S. cerevisiae strains, strain wild type, active compounds read low 0.635
